Drawing on PubChem BioAssay, this text covers composite z-score and z-score for six molecules.

The test system of experiment [1] is Plasmodium falciparum Sir2 (PF13_0152, Sir2A). The experiment can be described thus: Plasmodium falciparum Sir2A binding compounds – biochemical, small-molecule microarray, 635 nm fluorescence, primary screen (AID 1098).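 Also: score merges spot fluorescence intensity with its signal-to-noise ratio.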 The settings on record: fluorescence 635 nm, higher = more signal.
Experiment [2] can be described thus: probe aDKK1 binding to arrayed compounds – biochemical, biotinylated probe, 635/667 nm fluorescence, primary screen (AID 1099).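 Also: score merges 667nm spot fluorescence with signal to noise across triplicate slides.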 As to conditions: small-molecule microarray, higher = more signal.
Experiment [3] is described as follows: probe aCHRDL2 binding to arrayed compounds – biochemical, biotinylated probe, 635/667 nm fluorescence, primary screen (AID 1100). The settings on record: small-molecule microarray, higher = more signal.
Experiment [4] is described as follows: change in splice reporter luminescence, either direction, cell-based, HEK293, spliceosome inhibition project, primary screen (AID 1101).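 Also: HEK293 cells carrying a splicing-competent luciferase reporter gene; test concentration not given here.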 As to conditions: HEK293 splicing luciferase reporter, 24 h, higher = more signal, called active from +8 up or from −8 down. In general terms: Reporter assays use an easily measured gene product as a stand-in for the process of interest.

For experiment [5], the target named is Fibroblast growth factor 10 (Homo sapiens) (UniProt O15520). The experiment can be described thus: compounds binding fibroblast growth factor 10 – biochemical, small-molecule microarray, 635 nm fluorescence, primary screen (AID 1102). As to conditions: FGF10 binding, fluorescence 635 nm, higher = more signal.
Sequence of Fibroblast growth factor 10 (Homo sapiens) (O15520 whole entry, looked up): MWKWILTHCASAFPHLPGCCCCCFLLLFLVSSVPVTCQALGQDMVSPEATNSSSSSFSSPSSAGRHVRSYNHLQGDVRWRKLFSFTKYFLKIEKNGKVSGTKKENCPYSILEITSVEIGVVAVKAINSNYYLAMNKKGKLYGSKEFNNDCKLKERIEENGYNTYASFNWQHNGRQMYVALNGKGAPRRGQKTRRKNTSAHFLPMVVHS
Experiment [6] has as its system glycogen synthase kinase-3 (GSK3A per assay name; protocol says GSK3B). The experiment can be described thus: compounds binding glycogen synthase kinase-3 – biochemical, small-molecule microarray, 635 nm fluorescence, GSK3A, primary screen (AID 1103). Also: the record names both GSK3A and GSK3B. As to conditions: fluorescence 635 nm, higher = more signal.
For experiment [7], the target named is Epidermal growth factor receptor (Homo sapiens) (UniProt P00533). The experiment is described as follows: compounds binding epidermal growth factor receptor – biochemical, small-molecule microarray, 635 nm fluorescence, primary screen (AID 1104).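 Also: score merges 667 nm emission intensity with spot signal to noise over triplicate slides.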 The settings on record: EGFR binding, higher = more signal.
Sequence of Epidermal growth factor receptor (Homo sapiens) (P00533 whole entry, looked up): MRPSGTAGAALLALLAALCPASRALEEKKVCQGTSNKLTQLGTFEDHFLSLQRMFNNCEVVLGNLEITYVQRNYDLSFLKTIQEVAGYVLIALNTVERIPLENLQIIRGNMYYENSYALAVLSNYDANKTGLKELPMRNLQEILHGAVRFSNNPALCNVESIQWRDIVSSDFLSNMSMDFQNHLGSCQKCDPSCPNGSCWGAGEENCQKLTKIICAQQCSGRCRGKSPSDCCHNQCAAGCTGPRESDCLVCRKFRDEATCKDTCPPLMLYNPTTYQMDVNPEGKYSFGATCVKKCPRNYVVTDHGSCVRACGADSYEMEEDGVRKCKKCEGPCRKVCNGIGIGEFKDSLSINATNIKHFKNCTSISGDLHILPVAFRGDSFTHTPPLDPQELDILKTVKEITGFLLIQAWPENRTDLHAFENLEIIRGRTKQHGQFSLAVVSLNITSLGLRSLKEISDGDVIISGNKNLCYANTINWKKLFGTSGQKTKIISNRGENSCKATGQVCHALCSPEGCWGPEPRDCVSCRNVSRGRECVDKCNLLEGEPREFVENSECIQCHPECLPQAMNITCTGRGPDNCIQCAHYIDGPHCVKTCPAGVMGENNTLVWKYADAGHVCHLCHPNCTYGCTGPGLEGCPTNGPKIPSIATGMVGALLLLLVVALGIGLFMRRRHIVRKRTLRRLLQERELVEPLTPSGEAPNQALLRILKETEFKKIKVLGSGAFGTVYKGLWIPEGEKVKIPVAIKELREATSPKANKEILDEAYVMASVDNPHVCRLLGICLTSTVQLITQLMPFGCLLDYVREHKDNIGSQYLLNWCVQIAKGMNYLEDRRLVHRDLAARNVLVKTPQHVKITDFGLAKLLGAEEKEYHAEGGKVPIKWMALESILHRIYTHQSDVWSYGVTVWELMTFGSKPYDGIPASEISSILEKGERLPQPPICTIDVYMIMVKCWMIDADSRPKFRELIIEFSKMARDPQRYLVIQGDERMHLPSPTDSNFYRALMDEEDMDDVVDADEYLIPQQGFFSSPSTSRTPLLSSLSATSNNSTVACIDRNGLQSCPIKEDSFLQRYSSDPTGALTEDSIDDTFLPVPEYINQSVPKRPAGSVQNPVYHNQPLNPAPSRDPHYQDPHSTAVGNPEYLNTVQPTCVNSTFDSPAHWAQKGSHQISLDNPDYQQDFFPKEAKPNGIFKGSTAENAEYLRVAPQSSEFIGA
The target in experiment [8] is Follistatin-related protein 3 (Homo sapiens) (UniProt O95633). The experiment can be described thus: compounds binding follistatin-related protein 3 – biochemical, small-molecule microarray, 635 nm fluorescence, primary screen (AID 1105).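 Also: score merges emission near 667 nm and signal to noise per printed spot across three slides.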 The settings on record: FSTL3 binding, higher = more signal.
Sequence of Follistatin-related protein 3 (Homo sapiens) (O95633 whole entry, looked up): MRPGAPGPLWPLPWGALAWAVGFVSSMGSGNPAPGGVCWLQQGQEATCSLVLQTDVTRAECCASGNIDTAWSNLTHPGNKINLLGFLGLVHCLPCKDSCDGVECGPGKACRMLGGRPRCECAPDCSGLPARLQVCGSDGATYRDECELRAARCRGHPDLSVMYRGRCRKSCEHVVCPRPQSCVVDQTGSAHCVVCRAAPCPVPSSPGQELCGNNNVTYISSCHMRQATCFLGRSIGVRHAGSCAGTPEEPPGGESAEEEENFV
Experiment [9] deals with Dickkopf-related protein 1 (Homo sapiens) (UniProt O94907). The experiment can be described thus: small molecules binding DKK1 protein – biochemical, small-molecule microarray, 635 nm fluorescence scan, primary screen (AID 1106).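 Also: score merges emission near 667 nm with signal to noise over three replicate slides.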 As to conditions: higher = more signal.
Sequence of Dickkopf-related protein 1 (Homo sapiens) (O94907 whole entry, looked up): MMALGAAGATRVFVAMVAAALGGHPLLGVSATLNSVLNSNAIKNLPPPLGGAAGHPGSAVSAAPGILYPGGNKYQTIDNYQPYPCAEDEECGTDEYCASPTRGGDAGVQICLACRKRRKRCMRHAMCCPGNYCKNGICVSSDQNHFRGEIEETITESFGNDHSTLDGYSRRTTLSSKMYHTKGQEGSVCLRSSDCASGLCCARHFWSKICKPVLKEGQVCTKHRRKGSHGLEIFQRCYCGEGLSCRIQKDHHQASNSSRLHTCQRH
The test system of experiment [10] is Inhibin beta A chain (activin A). The experiment can be described thus: small molecules binding activin A – biochemical, small-molecule microarray, 635 nm fluorescence scan, primary screen (AID 1107).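 Also: mouse activin A protein probed at 4.33 µg/mL on printed slides; score merges bound-protein fluorescence near 667 nm with spot signal-to-noise.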 The settings on record: INHBA, higher = more signal.
Experiment [11] has as its system Human papillomavirus type 1a protein E7 (residues 44-93). The experiment can be described thus: small molecules binding HPV E7 44-93 – biochemical, small-molecule microarray, residues 44-93, 635 nm fluorescence, primary screen (AID 1108).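 Also: E7 fragment applied at 1 µg/mL in TBST for 1 h at 4 C; score combines spot fluorescence with its signal to noise ratio.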 As to conditions: fluorescence 635 nm, higher = more signal.
Experiment [12] can be described thus: hepatitis C replication reporter changes, two-sided – Huh7 cells, luciferase reporter, HCV replication inhibitor project, primary screen (AID 1109).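 Also: huh7 hepatoma cells harbouring a luciferase neomycin HCV replicon reporter; luciferase luminescence as measure of HCV replicon replication; test concentration not given here.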 The settings on record: Huh7 HCV replicon luciferase reporter, 48 h; higher = more signal.
The target of experiment [13] is Left-right determination factor 2 (Homo sapiens) (UniProt O00292). The experiment is described as follows: small molecules binding LEFTY2 protein – biochemical, small-molecule microarray, 635 nm fluorescence scan, primary screen (AID 1110). The settings on record: higher = more signal.
Sequence of Left-right determination factor 2 (Homo sapiens) (O00292 whole entry, looked up): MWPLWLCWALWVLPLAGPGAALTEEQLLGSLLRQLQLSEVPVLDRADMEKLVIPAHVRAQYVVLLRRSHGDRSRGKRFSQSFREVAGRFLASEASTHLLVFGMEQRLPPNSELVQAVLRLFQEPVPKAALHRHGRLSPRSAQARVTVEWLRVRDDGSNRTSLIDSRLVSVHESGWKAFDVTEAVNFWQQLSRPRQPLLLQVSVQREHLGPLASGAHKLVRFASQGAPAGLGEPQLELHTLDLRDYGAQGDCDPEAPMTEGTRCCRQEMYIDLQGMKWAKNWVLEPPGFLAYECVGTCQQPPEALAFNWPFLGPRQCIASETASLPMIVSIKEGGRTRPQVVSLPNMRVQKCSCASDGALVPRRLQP
Experiment [14] deals with Calmodulin-1 (Homo sapiens) (UniProt P0DP23). The experiment can be described thus: small molecules binding calmodulin-1 with EGTA – biochemical, small-molecule microarray, Cy5-labelled CALM1, profiling panel (AID 1111).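 Also: labelled calmodulin applied in Tris saline Tween buffer holding calcium plus EGTA and DTT.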 As to conditions: Cy5-CALM1 binding fluorescence, higher = more signal.
Experiment [15] shares this target. The experiment is described as follows: small molecules binding Ca-loaded calmodulin-1 – biochemical, small-molecule microarray, Cy5-labelled CALM1, plus calcium, artefact control for SMM control-protein annotation, profiling panel (AID 1112).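 Also: score merges spot fluorescence with signal to noise from triplicate slides.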 The settings on record: Cy5-CALM1 binding fluorescence, higher = more signal.
Experiment [16] in a line: probe aWnt5a binding to arrayed compounds – biochemical, biotinylated probe, 635/667 nm fluorescence, primary screen (AID 1113).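 Also: score merges 667 nm fluorescence intensity with signal-to-noise per printed feature.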 The settings on record: small-molecule microarray, higher = more signal.
Experiment [17] can be described thus: probe aShh binding to arrayed compounds – biochemical, biotinylated probe, 635/667 nm fluorescence, primary screen (AID 1114).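 Also: probe is biotin-labelled aShh protein from a stem cell growth factor screen; measures binding of labelled protein to compounds printed on the slide; score merges feature fluorescence at 667 nm with signal-to-noise.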 The settings on record: small-molecule microarray, higher = more signal.
A short description of experiment [18]: probe aNog binding to arrayed compounds – biochemical, biotinylated probe, 635/667 nm fluorescence, primary screen (AID 1115).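 Also: probe is biotinylated aNog protein used at 0.15 µg/mL for 1 h at 4 C; z-score combines 667 nm fluorescence of each spot with its signal to noise.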 The settings on record: small-molecule microarray, higher = more signal.
In experiment [19] the target is Torsin-1A-interacting protein 1 (Homo sapiens) (UniProt Q5JTV8). The experiment is described as follows: compound microarray binding of lysate hLAP1 – cell lysate, small-molecule microarray, COS7 lysate, 635/667 nm fluorescence, primary screen (AID 1116). As to conditions: 635 nm fluorescence, higher = more signal.
Sequence of Torsin-1A-interacting protein 1 (Homo sapiens) (Q5JTV8 whole entry, looked up): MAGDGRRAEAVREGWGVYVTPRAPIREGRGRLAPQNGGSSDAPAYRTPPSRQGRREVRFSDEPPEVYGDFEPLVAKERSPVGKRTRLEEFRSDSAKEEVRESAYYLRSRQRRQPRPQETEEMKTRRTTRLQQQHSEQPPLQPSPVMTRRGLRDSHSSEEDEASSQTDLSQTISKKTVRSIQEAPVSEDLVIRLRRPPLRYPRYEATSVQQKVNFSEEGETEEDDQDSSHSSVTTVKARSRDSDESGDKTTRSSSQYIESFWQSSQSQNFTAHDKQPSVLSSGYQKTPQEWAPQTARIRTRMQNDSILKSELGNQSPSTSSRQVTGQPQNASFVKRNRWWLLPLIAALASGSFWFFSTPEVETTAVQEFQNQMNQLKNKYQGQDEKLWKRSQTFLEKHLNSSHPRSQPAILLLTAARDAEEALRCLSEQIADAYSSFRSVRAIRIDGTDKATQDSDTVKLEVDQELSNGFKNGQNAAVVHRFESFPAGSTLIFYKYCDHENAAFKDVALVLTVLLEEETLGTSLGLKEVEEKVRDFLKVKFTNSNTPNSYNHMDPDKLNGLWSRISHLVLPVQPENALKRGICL
Experiment [20] concerns the target Alpha-bungarotoxin (Bungarus multicinctus) (UniProt P60615). The experiment can be described thus: compounds binding labelled alpha-BTX control protein – biochemical, small-molecule microarray, Alexa647 label, 635/667 nm fluorescence, artefact control for SMM control protein annotation, profiling panel (AID 1117). As to conditions: alpha-BTX-A647 binding fluorescence, higher = more signal.

The source made the active and inactive calls.

Sequence of Alpha-bungarotoxin (Bungarus multicinctus) (P60615 whole entry, looked up): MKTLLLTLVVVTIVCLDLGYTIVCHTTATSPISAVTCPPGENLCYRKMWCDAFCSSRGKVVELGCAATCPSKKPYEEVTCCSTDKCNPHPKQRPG

For `COC(=O)c1c(CC[C@@H](CO)NC(=O)N[C@H](Cc2ccccc2)Cn2cc(-c3ccccc3N)nn2)oc(C(C)=O)c1C(=O)OC`, the composite z-score was 0.326 in experiment [1]; 0.759 in [2]; 0.886 in [3]; 0.865 in [5]; 0.355 in experiment [6]; -0.165 in [7]. Further, the composite z-score in experiment [8] is 0.204; in experiment [9], -0.299; in [10], 0.95; in experiment [11], 0.734; in experiment [13], -0.104; in experiment [14] it was -0.0936. The composite z-score was -0.656 in experiment [15]; -0.001 in experiment [16]; 0.0326 in experiment [17]; 1.12 in [18]; 1.54 in experiment [19]; 0.57 in experiment [20]. For the same molecule, the z-score was 0.433 (inactive) in [4] and -1.35 in experiment [12].

`Cc1ccc(S[C@]2(C(=O)O)CC(=O)N(Cc3ccccc3)[C@@H]2c2ccc(CO)cc2I)cc1`: the composite z-score was 1.17 in [1]; -0.0401 in [2]; 0.894 in experiment [3]; -0.406 in [5]; -0.0099 in experiment [6]; -0.814 in experiment [7]. In addition, the composite z-score is -0.417 in experiment [8]; -0.776 in experiment [9]; 0.84 in [10]; 0.34 in [11]; -0.891 in [13]; -0.0405 in experiment [14]. The composite z-score was -0.0584 in experiment [15]; -0.118 in experiment [16]; -0.206 in [17]; -0.409 in [18]; -0.192 in [19]; 0.823 in experiment [20]. The z-score in [4] is -0.982 (inactive); in experiment [12], -1.45.

Take `C[C@H](c1ccccc1)N1C(=O)[C@H]2[C@@H]3C(=CC[C@H]2C1=O)C(=O)[C@H]1O[C@H]1[C@H]3O`: the composite z-score in experiment [1] was 0.816; in [2], -0.191; in experiment [3], -0.559; in [5], 0.388; in experiment [6], 0.359; in experiment [7], 0.626. In addition, the composite z-score in experiment [8] is 0.359; in experiment [9], 0.87; in experiment [10] it was 0.527; in [11], -0.546; in [13] it was 0.429; in experiment [14], -0.119. For the same molecule, the composite z-score in experiment [15] is -0.932; in [16], -0.0405; in [17], 0.0402; in [18], -0.416; in experiment [19], 0.326; in [20], -0.0114. The z-score in experiment [4] is 4.45 (inactive); in [12] it was -4.71.

For the molecule `CC(CCN1CCc2nc(-c3ccccc3)c(-c3ccccc3)cc2C1)=NOC[C@@H](C)[C@H](OCc1ccccc1)C(C)C`, the composite z-score was 1.42 in experiment [1]; -0.215 in experiment [2]; 0.213 in experiment [3]; -1.3 in experiment [5]; -1.52 in experiment [6]; -1.15 in experiment [7]. Besides, the composite z-score was -1.76 in experiment [8]; -1.21 in experiment [9]; 0.166 in experiment [10]; -1.08 in [11]; -0.323 in [13]; -0.607 in [14]. The composite z-score in experiment [15] was 0.343; in experiment [16], -0.134; in [17], -0.304; in experiment [18], -0.278; in experiment [19], -0.424; in experiment [20], 1.14. For the same molecule, the figures for the z-score in experiment [4] and in experiment [12] were -0.0457 (inactive) and -1.77, respectively.

For the molecule `O=C(NN=C1C[C@@H](O)[C@@H](O)[C@@H]2[C@@H]3C(=O)N(c4cccc(Oc5ccccc5)c4)C(=O)[C@@H]3CC[C@H]12)OCc1ccccc1`, the composite z-score in [1] was 0.373; in experiment [2], 0.0708; in experiment [3] it was 0.408; in experiment [5], -0.113; in [6], -0.281; in experiment [7] it was 0.116. For the same molecule, the composite z-score is -0.146 in experiment [8]; -0.0924 in experiment [9]; 0.242 in experiment [10]; -0.142 in experiment [11]; 0.0075 in [13]; 0.0088 in experiment [14]. The composite z-score is -0.312 in experiment [15]; -0.0664 in [16]; 0.3 in experiment [17]; 0.116 in experiment [18]; -0.0681 in experiment [19]; 1.05 in [20]. In addition, the z-score is 0.0933 (inactive) in [4] and -0.597 in experiment [12].

For `CCCNC(=O)OC[C@H]1O[C@H](CCON=C2[C@H]3CCn4c(=O)n(-c5ccccc5)c(=O)n4[C@H]3[C@H](O)[C@@H]3O[C@H]23)C=C[C@@H]1Oc1ccc(OC)cc1`, the composite z-score was 0.357 in [1]; -0.139 in experiment [2]; -0.182 in [3]; 0.2 in [5]; 0.343 in experiment [6]; -0.0629 in [7]. In addition, the composite z-score in [8] is 0.493; in [9] it was 0.378; in [10], 0.103; in experiment [11], 0.252; in experiment [13] it was 0.292; in experiment [14], -1.01. The composite z-score in experiment [15] is -0.661; in [16], -0.0944; in experiment [17], 0.0062; in experiment [18], -0.124; in experiment [19] it was -0.0551; in [20], 0.134. The values for the z-score in experiment [4] and in [12] were -0.374 (inactive) and -4.4, respectively.
